# Results taken from PubChem BioAssay AID651998 (The Scripps Research Institute Molecular Screening Center, 2013).
# Tested on: LYPLA1
# Assay: LYPLA1 enzyme kinetics with inhibitors – biochemical, substrate-based fluorescence, Ki, Km, late-stage follow-up (AID 651998)
# Settings: recombinant LYPLA1, resorufin acetate hydrolysis fluorescence, Ki from Cheng-Prusoff
structure (smiles),measurement,value
O=C(CN1CCN(C(=O)c2ccco2)CC1)Nc1cc(C(F)(F)F)ccc1Cl,Ki,300 nM
